High-throughput results deposited in PubChem by National Center for Advancing Translational Sciences (NCATS).
TDP1 cell CPT: qHTS for Inhibitors of human tyrosyl-DNA phosphodiesterase 1 (TDP1): qHTS in cells in presence of CPT | 420,000 tested, 12% active | AID 686979, 2013 | Potency, µM (highest dose often 46.2 µM), usual class: inhibitors | chicken DT40 Tdp1-/-;hTDP1 cells + 20 nM CPT, ATP luminescence, 48 h; also: nearly all actives have a fitted effect of over 55% in size
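Chicken DT40 Tdp1-/- cells complemented with human TDP1, 400 cells/well, exposed to compounds plus 20 nM camptothecin for at least 48 h at 37 C; viability read as ATP content by CellTiter-Glo luminescence.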
IL1B secr inh: qHTS for Inhibitors of Inflammasome Signaling: IL-1-beta AlphaLISA Primary Screen; THP-1 LPS/ATP IL-1B secretion, AlphaLISA, 16 h; active compounds read low; activity change, % at 57.5 µM; 360,000 tested, 4.7% active; AID 743279, 2014; in the data active = activity change below about -50%; inconclusive = mostly about -30% to -49%
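THP-1 cells pretreated 1 hr with compounds (up to 57.5 uM final), then stimulated with LPS (250 ng/mL final) plus ATP (1.25 mM final); secreted IL-1B measured by AlphaLISA after 16 hr, decreased signal indicating inhibition.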
TDP1 cell noCPT: qHTS for Inhibitors of human tyrosyl-DNA phosphodiesterase 1 (TDP1): qHTS in cells in absence of CPT. DT40 Tdp1-/- hTDP1 cells, no CPT, ATP luminescence, 48 h. 420,000 tested, 15% active. Potency, µM (doses to about 46.2 µM), most hits filed as inhibitors; also: nearly all actives have a fitted effect of over 55% in size
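Compound effects on proliferation are scored in DT40 Tdp1-/-;hTDP1 cells in the absence of CPT. ATP levels (CellTiter-Glo luminescence) are recorded after a ≥48 hr, 37 °C incubation.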
ELG1 repair inh: qHTS screen for small molecules that inhibit ELG1-dependent DNA repair in human embryonic kidney (HEK293T) cells expressing luciferase-tagged ELG1; Potency, µM (top dose mostly 46.1 µM), hits mostly inhibitors; HEK293T ELG1-luciferase reporter, luminescence, 16 h; DNA damage induced by 5-fluorouridine; AID 504467, 2011; 330,000 tested, 2.3% active; also: nearly all actives have a fitted effect of over 55% in size
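Cells (2,000 per well) received 5-fluorouridine plus test compound or DMSO and were incubated 16 hr at 37 °C, 5% CO2. Luciferase activity was read by luminescence 30 min after ONE-Glo addition; signal suppression marked inhibition of damage-induced ELG1 function.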
Giardia killer: Small Molecules that selectively kill Giardia lamblia: qHTS. Giardia lamblia trophozoite viability. activity change, % at 7.66 µM, hits read low. 340,000 tested, 0.15% active; in the data active = activity change below about -80%; inconclusive = between about -30% and that limit;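 also: parasites exposed to compound for two days anaerobically before the ATP read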
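Compounds were tested on trophozoites seeded at 100 cells/well and held 48 hrs at 37 deg C anaerobically. An ATP-based luminescent kit measured the remaining live cells.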
TDP1 inh: qHTS Assay for Inhibitors of Tyrosyl-DNA Phosphodiesterase (TDP1); Tyrosyl-DNA phosphodiesterase 1 (Homo sapiens), Q9NUW8; recombinant TDP1, AlphaScreen DNA substrate cleavage; Potency, µM (titrated, usually from 130 µM), most hits filed as inhibitors; 350,000 tested, 0.28% active; AID 485290, 2010; also: nearly all actives have a fitted effect of over 40% in size
Target sequence (Q9NUW8 whole entry, looked up): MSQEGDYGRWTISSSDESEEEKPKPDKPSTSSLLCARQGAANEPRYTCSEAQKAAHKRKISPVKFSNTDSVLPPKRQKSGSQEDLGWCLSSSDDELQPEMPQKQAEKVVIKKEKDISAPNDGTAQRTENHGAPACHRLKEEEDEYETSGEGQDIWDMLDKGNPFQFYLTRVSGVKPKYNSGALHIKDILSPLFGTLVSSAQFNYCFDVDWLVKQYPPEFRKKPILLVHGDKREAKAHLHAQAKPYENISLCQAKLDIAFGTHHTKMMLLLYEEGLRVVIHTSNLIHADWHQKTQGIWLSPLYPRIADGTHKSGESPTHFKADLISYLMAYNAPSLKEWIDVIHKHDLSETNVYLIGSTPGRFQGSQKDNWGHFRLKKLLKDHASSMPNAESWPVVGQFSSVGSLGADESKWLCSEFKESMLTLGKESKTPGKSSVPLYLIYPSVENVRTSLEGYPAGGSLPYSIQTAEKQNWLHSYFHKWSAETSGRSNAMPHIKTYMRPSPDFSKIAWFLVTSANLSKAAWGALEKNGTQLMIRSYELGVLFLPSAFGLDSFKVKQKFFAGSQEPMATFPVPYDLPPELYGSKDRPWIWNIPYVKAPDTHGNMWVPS
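Recombinant human Tdp1 (E. coli-expressed, 1 nM final) preincubated with compounds 15 min at room temperature, then 5'-biotin/3'-phosphotyrosine-FITC DNA substrate (15 nM final) added for 5 min. AlphaScreen beads (10 ug/ml final) added 10 min; cleavage lowers signal.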
Hits are given with their value; [ ] = remark or other dose. Compounds with a hit are over-represented: about 19% of the library has one in this group of screens. Unless noted, calls follow the shape of the dose curve; as a rule, active = well fitted curve in the direction sought with a large enough effect; inconclusive = small, poorly fitted or top-dose-only effect, or another doubt; inactive = no such curve, though single readings can be large; an effect the other way counts as inactive or inconclusive.

Screening COc1cccc(C2C(C(=O)Nc3ccc(Cl)cc3)=C(C)Nc3nc4ccccc4n32)c1OC (centres undefined) returned TDP1 cell CPT 21µM, TDP1 cell noCPT inconclusive and TDP1 inh inactive.
For O=C(CCCc1ccccc1)NCCS(=O)(=O)N1CCN(c2ccccc2F)CC1 the results were TDP1 cell CPT inconclusive, IL1B secr inh inactive, TDP1 cell noCPT 18µM, ELG1 repair inh inconclusive, Giardia killer inactive and TDP1 inh inactive.
CC(=O)Nc1ccc(S(=O)(=O)NC2(c3ccccc3)C(=O)N(C)C(=O)N(C)C2=O)cc1 was read as TDP1 cell CPT inactive, IL1B secr inh inactive, TDP1 cell noCPT inactive and Giardia killer inactive.
CCOc1ccc(S(=O)(=O)c2cn(Cc3ccc(C)cc3)c3ccc(OC)cc3c2=O)cc1 was read as TDP1 cell CPT inconclusive, TDP1 cell noCPT inconclusive and TDP1 inh inactive.
For O=C(COC(=O)c1cc([N+](=O)[O-])ccc1N1CCOCC1)NCc1ccc(Cl)cc1Cl the results were TDP1 cell CPT inconclusive, IL1B secr inh inactive, TDP1 cell noCPT inconclusive, ELG1 repair inh inconclusive, Giardia killer inactive and TDP1 inh inactive.
Screening CC(C)CCN(Cc1ccco1)C(=O)c1cc2c(Cl)nc3ccccc3c2s1 returned TDP1 cell CPT inconclusive, TDP1 cell noCPT 16µM and TDP1 inh inactive.
Screening CN(C)c1ccc(/C=N/Nc2nc3ccccc3o2)cc1 returned TDP1 cell CPT inconclusive, IL1B secr inh inactive, TDP1 cell noCPT inactive, ELG1 repair inh inconclusive and Giardia killer inactive.
Screening Cc1cc(C)nc(S[C@H]2C[C@@H](C(=O)N3CCN(c4ccccc4F)CC3)N(Cc3ccccc3F)C2)n1 returned TDP1 cell CPT inactive and TDP1 cell noCPT inactive.
CCN(CC)S(=O)(=O)c1ccc(OCC(=O)NC(=O)c2ccccc2OC)c([N+](=O)[O-])c1 was read as TDP1 cell CPT inactive, IL1B secr inh inactive, TDP1 cell noCPT inactive, ELG1 repair inh inactive, Giardia killer inactive and TDP1 inh inactive.
`CC1(C)CC(=O)/C(=C\c2cccc([N+](=O)[O-])c2)C(C)(C)N1` gave TDP1 cell CPT inconclusive, IL1B secr inh -82, TDP1 cell noCPT 16µM, ELG1 repair inh inactive, Giardia killer inactive and TDP1 inh inactive.
COc1ccc(N(Cc2cccs2)C(=O)c2ccco2)cc1 was read as TDP1 cell CPT 23µM, TDP1 cell noCPT inconclusive and TDP1 inh inactive.
Screening CC(C)OCCCNC(=O)c1ccc(CSc2nc3cccnc3n2Cc2ccccc2)cc1 returned TDP1 cell CPT inconclusive, TDP1 cell noCPT 23.1µM and TDP1 inh inactive.
`CCN(CC)S(=O)(=O)c1ccc(N2CCCCC2)c(NC(=O)/C(C#N)=C/c2ccc(OC)cc2)c1` gave TDP1 cell CPT inconclusive, IL1B secr inh inactive, TDP1 cell noCPT 16µM, ELG1 repair inh inconclusive, Giardia killer inactive and TDP1 inh inactive.
Screening CC[C@@H](c1ccccc1)n1c(=O)n2n(c1=O)[C@H]1[C@H](O)[C@H]3O[C@@H]3/C(=N/OC/C=C(\C)CCC=C(C)C)[C@@H]1CC2 returned TDP1 inh inactive[21 µM].
Screening COc1cc(NC(=O)Cn2nc(C(F)(F)F)c(Br)c2C)cc([N+](=O)[O-])c1 returned TDP1 cell CPT 15µM, IL1B secr inh inactive, TDP1 cell noCPT 21µM, ELG1 repair inh 18µM, Giardia killer inactive and TDP1 inh inactive.
